We go through 25 compounds from PubChem BioAssay (Tox21).

Test [1] can be described thus: qHTS assay to identify small molecule antagonists of the sonic hedgehog signaling (Shh) pathway (AID 1259369). Also: nearly all actives have a fitted effect of over 45% in size. The essentials:
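Luminescence readout: firefly Luc under Gli1 response element in 3T3Gli1-Luc cells (NIH/3T3 clone). Antagonist mode, stimulation by conditioned medium; compound exposure 24hr at 37 C, 5% CO2.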
For orientation: Quantitative high-throughput screening tests each substance at several concentrations.

Test [2] can be described thus: qHTS assay to identify small molecule agonists of the androgen receptor (AR) signaling pathway in the presence of an antagonist - cell viability counter screen (AID 1259379; active = well fitted curve in the direction sought with a large enough effect in the repeat runs; an effect the other way counts as inactive or inconclusive;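 also: MDA-kb2 human breast cancer cells carrying an MMTV luciferase reporter; series mostly up to about 92 µM; nearly all actives have a fitted effect of over 25% in size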). The essentials:
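Viability counter screen: CellTiter-Fluor fluorescence, measured in the same wells as the luciferase read-out. MDA-kb2 cells, 3,000/well, with nilutamide at 3.0uM final and compounds at 15 concentrations, 16 hr at 37C, 0% CO2.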

The nature of test [3]: qHTS assay to identify small molecule agonists of the estrogen receptor beta (ER-beta) signaling pathway - cell viability counter screen (AID 1259380; active = well fitted curve in the direction sought with a large enough effect in the repeat runs; an effect the other way counts as inactive or inconclusive; also: nearly all actives have a fitted effect of over 30% in size). The essentials: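 Luminescence read-out (CellTiter-Glo, 30 min, room temp) taken in the same wells as the beta-lactamase reporter assay; ER-beta-UAS-bla HEK293T cells exposed to DMSO-dissolved compounds for 16 hr at 37C in 2% charcoal-stripped FBS medium.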

A short description of test [4]: qHTS assay to identify small molecule antagonists of the estrogen receptor beta (ER-beta) signaling pathway - cell viability counter screen (AID 1259382; active = well fitted curve in the direction sought with a large enough effect in the repeat runs; an effect the other way counts as inactive or inconclusive; also: series mostly up to about 92 µM; nearly all actives have a fitted effect of over 55% in size). The essentials:
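Luminescent ATP read-out (CellTiter-Glo, 30 min, RT) taken in the same wells as the bla reporter assay. HEK293T ER-beta-UAS-bla cells in 2% charcoal-stripped FBS were exposed to compounds with 1nM E2 for 16 hr at 37C.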

Test [5] in a line: qHTS assay to identify small molecule agonists or antagonists of the thyroid stimulating hormone receptor (TSHR) signaling pathway - wild type cell line counter screen (AID 1259384). A digest of the protocol:
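Wild-type Hek293 cells, 800/well, 18 h at 37C, then compound with Ro20-1724 for 30 min RT. cAMP by HTRF (cAMP-d2/anti-cAMP cryptate), 1 h RT, fluorescence read. 15 concentrations, triplicates.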

Test [6] deals with Estrogen receptor beta (Homo sapiens) (UniProt Q92731). Put plainly: qHTS assay to identify small molecule agonists of the estrogen receptor beta (ER-beta) signaling pathway (AID 1259377; active = well fitted activation curve with a large enough effect in the signal ratio in the repeat runs, not every such curve was filed as active; the % refers to the signal ratio). A digest of the protocol: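 Ratiometric beta-lactamase FRET read-out came after 2 h substrate loading at room temperature. It followed 16 h compound treatment at 37C of GripTite HEK293T cells carrying a UAS-bla reporter, plated in 2% charcoal-stripped FBS medium.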

For test [7] the target is unchanged. As to the kind of experiment: qHTS assay to identify small molecule antagonists of the estrogen receptor beta (ER-beta) signaling pathway (AID 1259378; active = well fitted inhibition curve with a large enough effect in the signal ratio in the repeat runs, not every such curve was filed as active; the % refers to the signal ratio). A digest of the protocol:
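ER-beta-UAS-bla HEK293T cells in 2% charcoal-stripped FBS medium treated with compound plus 1nM final 17-beta-estradiol for 16 hr at 37C. Beta-lactamase reporter read by FRET substrate fluorescence after 2 hours at room temperature.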

In test [8] the target is Estrogen receptor (Homo sapiens) (UniProt P03372). Put plainly: qHTS assay to identify small molecule agonists of the estrogen receptor alpha (ER-alpha) signaling pathway in the presence of an antagonist (AID 1259383). Also: top concentration of the series differs between compounds; nearly all actives have a fitted effect of over 15% in size. A digest of the protocol: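 Luciferase luminescence (ONE-Glo, 30min at room temperature) measured in VM7Luc4E2 cells after 22hr compound exposure at 15 concentrations, with 10.0nM ICI-182,780 final present; cells express endogenous ER-alpha and carry four EREs upstream of luciferase.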

For test [9], the target named is Androgen receptor (Homo sapiens) (UniProt P10275). Put plainly: qHTS assay to identify small molecule agonists of the androgen receptor (AR) signaling pathway in the presence of an antagonist (AID 1259381). Also: nearly all actives have a fitted effect of over 15% in size. Also: potency is read from the fitted curve at half-maximal effect. A digest of the protocol: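 Luciferase read-out (ONE-Glo, 30min room temperature) in MDA-kb2 MMTV-reporter cells; agonist mode run in presence of AR antagonist nilutamide, 3.0uM final. Compounds tested as 15-point series, 16hr exposure at 37C, 0% CO2.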

Molecules are shown by their SMILES. Unmarked numbers belong to inactive results. Results filed as inconclusive are left out. Calls of active or inactive are those of the source. Unless noted, calls follow the shape of the full dose curve.
% is scaled to controls: 0 for no effect and ±100 for the full control effect.

Chain of Estrogen receptor (Homo sapiens) (P03372 whole entry, looked up): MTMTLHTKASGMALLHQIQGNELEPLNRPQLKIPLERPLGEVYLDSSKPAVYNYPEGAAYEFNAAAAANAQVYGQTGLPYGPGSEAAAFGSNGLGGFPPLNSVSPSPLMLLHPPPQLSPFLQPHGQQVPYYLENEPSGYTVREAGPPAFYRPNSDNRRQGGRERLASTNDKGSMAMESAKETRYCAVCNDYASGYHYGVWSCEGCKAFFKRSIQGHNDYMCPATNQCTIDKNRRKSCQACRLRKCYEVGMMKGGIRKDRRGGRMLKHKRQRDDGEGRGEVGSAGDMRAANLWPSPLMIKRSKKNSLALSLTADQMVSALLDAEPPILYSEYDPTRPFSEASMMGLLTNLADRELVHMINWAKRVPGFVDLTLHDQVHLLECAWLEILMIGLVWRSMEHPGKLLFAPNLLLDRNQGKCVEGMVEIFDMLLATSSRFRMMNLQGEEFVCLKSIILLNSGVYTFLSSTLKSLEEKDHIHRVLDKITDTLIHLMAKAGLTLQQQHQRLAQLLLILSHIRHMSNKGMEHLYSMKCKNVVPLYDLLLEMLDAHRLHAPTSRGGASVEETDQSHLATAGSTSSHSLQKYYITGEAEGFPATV
Chain of Androgen receptor (Homo sapiens) (P10275 whole entry, looked up): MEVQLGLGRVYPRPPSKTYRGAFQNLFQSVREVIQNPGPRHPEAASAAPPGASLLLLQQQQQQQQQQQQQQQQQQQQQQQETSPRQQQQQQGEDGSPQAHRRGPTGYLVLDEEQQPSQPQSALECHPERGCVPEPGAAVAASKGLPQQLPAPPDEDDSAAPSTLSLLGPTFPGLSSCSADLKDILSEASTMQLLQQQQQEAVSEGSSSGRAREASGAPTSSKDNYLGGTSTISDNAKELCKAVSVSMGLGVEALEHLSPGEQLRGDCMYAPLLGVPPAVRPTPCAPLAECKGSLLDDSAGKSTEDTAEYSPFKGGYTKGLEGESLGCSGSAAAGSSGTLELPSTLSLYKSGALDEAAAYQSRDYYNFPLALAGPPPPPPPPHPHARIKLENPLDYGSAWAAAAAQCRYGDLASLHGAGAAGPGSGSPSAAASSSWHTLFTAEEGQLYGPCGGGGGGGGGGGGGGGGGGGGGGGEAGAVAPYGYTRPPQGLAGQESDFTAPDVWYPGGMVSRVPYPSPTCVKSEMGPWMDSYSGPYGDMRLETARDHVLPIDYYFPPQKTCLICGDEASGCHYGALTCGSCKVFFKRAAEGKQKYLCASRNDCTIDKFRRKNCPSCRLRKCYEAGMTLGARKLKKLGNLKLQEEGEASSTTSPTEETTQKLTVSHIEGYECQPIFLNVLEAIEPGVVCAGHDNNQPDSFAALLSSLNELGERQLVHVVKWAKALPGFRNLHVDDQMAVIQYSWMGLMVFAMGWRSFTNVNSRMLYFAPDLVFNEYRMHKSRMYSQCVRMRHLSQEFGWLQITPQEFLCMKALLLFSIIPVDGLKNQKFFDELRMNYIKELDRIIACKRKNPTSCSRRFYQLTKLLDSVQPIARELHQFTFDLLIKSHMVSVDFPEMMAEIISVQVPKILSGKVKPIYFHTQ
Chain of Estrogen receptor beta (Homo sapiens) (Q92731 whole entry, looked up): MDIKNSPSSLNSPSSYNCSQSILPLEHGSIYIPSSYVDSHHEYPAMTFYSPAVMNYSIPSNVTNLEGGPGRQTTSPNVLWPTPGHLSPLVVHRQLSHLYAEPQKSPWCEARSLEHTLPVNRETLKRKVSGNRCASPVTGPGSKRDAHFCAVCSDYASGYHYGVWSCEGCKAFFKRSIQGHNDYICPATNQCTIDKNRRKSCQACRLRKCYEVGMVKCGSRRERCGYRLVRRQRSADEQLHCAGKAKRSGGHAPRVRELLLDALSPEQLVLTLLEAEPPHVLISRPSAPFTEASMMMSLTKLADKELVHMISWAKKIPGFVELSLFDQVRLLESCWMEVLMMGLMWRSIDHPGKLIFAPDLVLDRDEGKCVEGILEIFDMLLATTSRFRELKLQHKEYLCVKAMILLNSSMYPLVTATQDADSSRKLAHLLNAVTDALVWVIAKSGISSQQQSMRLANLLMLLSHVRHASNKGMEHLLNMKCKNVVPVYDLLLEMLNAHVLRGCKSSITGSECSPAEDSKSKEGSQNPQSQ

In the case of `NS(=O)(=O)c1ccccc1Cl`, the Potency result in [1], in test [2], in test [3] and in test [4] was “inactive” throughout. In test [5], the compound was classed as inactive.
In the case of `CO/N=C(/C(=O)N[C@@H]1C(=O)N2C(C(=O)OCOC(=O)C(C)(C)C)=C(C)CS[C@H]12)c1csc(N)n1`, the Potency result in [1], in test [2], in [3] and in test [4] was “inactive” each time. The result in [6], in [7] and in test [5] was inactive.
Turning to `CCCCCCOC(=O)CCCCC(=O)OCCCCCC`, the Potency result in test [1], in [2], in [4] and in test [8] was “inactive” in each case. Besides, the call in test [6], in test [7] and in [5] was inactive.
For the compound `CCOC(=O)[C@H](CCc1ccccc1)N[C@@H](C)C(=O)N1[C@H](C(=O)O)C[C@@H]2CCC[C@@H]21`, the Potency entry in test [1], in test [2], in test [3], in test [4] and in test [8] was “inactive” in each case. Moreover, the result in test [6] and in [5] was inactive.
`CCCN1CCCC[C@H]1C(=O)Nc1c(C)cccc1C`: the Potency entry in test [1], in test [2], in test [3] and in test [4] was “inactive” each time. Besides, the outcome in test [5] was inactive.
For the compound `CCc1ccc(O)c(OC)c1`, the Potency result in test [1], in [2], in test [3] and in [4] was “inactive” each time. For the same compound, the call in test [7] and in [5] was inactive.
As to `CN1CCN(c2cc3c(cc2F)c(=O)c(C(=O)O)cn3-c2ccc(F)cc2)CC1`, the outcome in test [6] was inactive. Also, the Potency result in test [2], in test [3] and in test [4] was “inactive” in each case. For the same compound, the Potency in test [9] is 26.6 µM (active).
For the compound `CCOc1ccc(C(=O)OCCN(CC)CC)cc1`, the Potency result in [1], in test [2], in test [3], in [9] and in test [4] was “inactive” each time. Further, the result in test [6] and in [5] was inactive.
With `O=C(O)Cc1ccc(CCNS(=O)(=O)c2ccc(Cl)cc2)cc1`, the Potency result in test [1], in test [2], in [4] and in [8] was “inactive” throughout. The result in test [6] and in test [5] was inactive.
As for `CCCCC(CC)COC(=O)c1ccccc1O` (stereo not given), the Potency result in test [1], in [2], in test [4] and in test [8] was “inactive” each time. The outcome in test [6], in [7] and in [5] was inactive.
As to `Cc1cccc(C)c1NC(=O)C(C)N` (stereo not given), the Potency result in test [1], in test [2], in [3], in [4] and in test [8] was “inactive” in each case. Also, the call in [5] was inactive.
`CCO/C([O-])=N/c1c[n+](N2CCOCC2)no1`: the Potency result in test [1], in [2] and in test [8] was “inactive” each time. The call in test [6], in [7] and in test [5] was inactive.
For the compound `CC(C)(C)c1nnc(NS(=O)(=O)c2ccccc2)s1`, the Potency result in [1], in test [2], in test [3] and in test [8] was “inactive” in each case. The compound was called inactive in test [6], in [7] and in test [5].
As to `CC(C[N+](C)(C)C)OC(N)=O` (stereo not given), the Potency result in test [1], in test [2], in test [3] and in [8] was “inactive” in each case. Further, the compound was classed as inactive in [6].
As for `Nc1cc(=O)[nH]c(N)n1`, the Potency entry in [1], in test [2], in test [3] and in test [8] was “inactive” throughout. Besides, the outcome in test [6], in test [7] and in test [5] was inactive.
Take `CCCCOCCOCCOCCCC`: the Potency result in test [1], in test [2], in [3] and in test [4] was “inactive” throughout. The compound was called inactive in test [6] and in [5].
Consider `Cc1c(NC(C)C)c(=O)n(-c2ccccc2)n1C`, for which the Potency entry in test [1], in test [2], in [4] and in test [8] was “inactive” in each case. Moreover, the outcome in test [6] and in [5] was inactive.
On to `COC(=O)c1c(Cl)c(Cl)c(C(=O)OC)c(Cl)c1Cl`, for which the Potency entry in test [1], in [2], in [3], in test [4] and in [8] was “inactive” throughout. For the same compound, the outcome in test [6] and in test [5] was inactive.
In the case of `O=S(O)CO`, the Potency entry in test [2], in test [3], in test [9], in [4] and in test [8] was “inactive” in each case. Besides, the compound was classed as inactive in [5].
Regarding `NCCCNCCSP(=O)(O)O`, in [1], the activity change, negative = inhibition is 21.5% [at 8.39 µM]. Also, the activation is -1.24% [at 8.39 µM] in test [6] and -0.349% [at 8.39 µM] in [8]. Moreover, the activity, negative = inhibition in [7] is 13.1% [at 8.39 µM]. Moreover, the activity change, negative = cytotoxicity is 9.45% [at 8.39 µM] in [2] and 0.895% [at 8.39 µM] in test [3]. The cAMP activity change in test [5] was -0.261% [at 8.39 µM].
On to `CCCN(CCC)CCc1cccc2c1CC(=O)N2`, for which the Potency entry in test [1], in [2] and in test [3] was “inactive” each time. The call in test [6], in [7] and in test [5] was inactive.
Regarding `C[C@](N)(Cc1ccc(O)cc1)C(=O)O`, the activity change, negative = inhibition in [1] was 37.1% [at 8.39 µM]. Further, the activity change, negative = cytotoxicity was -1.36% [at 8.39 µM] in [2], 14.6% [at 8.39 µM] in [3] and 4.19% [at 8.39 µM] in test [4]. Further, the activation in [8] is 1.12% [at 8.39 µM]. Further, the cAMP activity change in [5] was 3.57% [at 8.39 µM].
In the case of `CC(C)NCCCC1(C(N)=O)c2ccccc2-c2ccccc21`, the Potency entry in test [1], in [2], in test [3], in test [4] and in test [8] was “inactive” each time. The outcome in [5] was inactive.
For the compound `OC[C@]1(O)OC[C@@H](O)[C@H](O)[C@@H]1O`, the Potency result in test [1], in test [2], in test [3] and in test [4] was “inactive” each time. In [5], the compound was called inactive.
For `CN1C(=O)N(C)C(O)C1O` (stereo not given), the Potency entry in [1], in [2], in test [3] and in test [8] was “inactive” throughout. Moreover, the compound was called inactive in [6], in test [7] and in test [5].
